Among the data in PubChem BioAssay are composite z-score and z-score values, retold here.

Each structure is given as a SMILES string. The source made the active and inactive calls.

Assay [1] relates to PRMT1 (protein arginine N-methyltransferase 1). Description: PRMT1 binders on small-molecule microarrays, primary screen, biochemical, small-molecule microarray, 635 nm fluorescence (AID 1088).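 Also: binding of Prmt1 protein to compounds spotted on small-molecule microarray slides.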 To be noted: small-molecule microarray binding, higher = more signal.
Assay [2] can be described thus: yeast growth modulation, basal conditions, primary screen, YJM789 clinical isolate, OD600, 24 h (AID 1089).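 Also: growth of clinical yeast isolate S. cerevisiae YJM 789 seeded 1000 cells per well; test concentration not given here.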 To be noted: S. cerevisiae YJM789 growth, higher = more signal, called active from +8 up or from −8 down.
Assay [3] is described as follows: fission yeast growth modulation, primary screen, strain 972, OD600, 24 h, no modulator (AID 1090).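 Also: basal condition with compound alone and no growth modifier present; test concentration not given here.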 To be noted: S. pombe 972 growth, higher = more signal, called active from +8 up or from −8 down.
A short description of assay [4]: S. cerevisiae growth modulation with rapamycin, primary screen, strain BY4716, OD600, 96 h (AID 1091). Also: test concentration not given here. To be noted: higher = more signal, called active from +8 up or from −8 down.
Assay [5] has as its target Torsin-1A-interacting protein 2 (Homo sapiens) (UniProt Q8NFQ8). Put plainly: LULL1 binders on small-molecule microarray, primary screen, cell lysate, human LULL1 lysate, 635/667 nm fluorescence (AID 1092).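 Also: probe is lysate of COS7 cells overexpressing human LULL1; score merges per-feature 667 nm fluorescence with signal-to-noise.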 To be noted: hLULL1 lysate binding, 635 nm fluorescence, higher = more signal.
The nature of assay [6]: E. coli growth modulation, two-sided OD650, primary screen, E. coli filamentation project, strain DRC41, 24 h (AID 1093).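 Also: MC1000 strain lacking acrAB efflux and sulA so SOS filamentation is blocked; test concentration not given here.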 To be noted: OD650, 24 h, higher = more signal, called active from +8 up or from −8 down.
Assay [7] is described as follows: small-molecule microarray binders of probe aLefty2, primary screen, biochemical, biotinylated probe, 635/667 nm fluorescence (AID 1094).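 Also: score merges spot fluorescence near 667 nm with spot signal-to-noise ratio.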 To be noted: higher = more signal.
Assay [8] relates to Noggin (protein binding on small-molecule microarray). Description: Noggin binders on small-molecule microarray, primary screen, biochemical, 635/667 nm fluorescence (AID 1095).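 Also: score merges 667 nm feature fluorescence with signal to noise over triplicate slides.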 To be noted: 635 nm fluorescence, higher = more signal.
Assay [9] deals with Neurogenic locus notch homolog protein 3 (Homo sapiens) (UniProt Q9UM47). Put plainly: NOTCH3 binders on small-molecule microarray, primary screen, biochemical, 635/667 nm fluorescence (AID 1096). To be noted: NOTCH3 binding, 635 nm fluorescence, higher = more signal.
Chain of Neurogenic locus notch homolog protein 3 (Homo sapiens) (Q9UM47 whole entry, looked up): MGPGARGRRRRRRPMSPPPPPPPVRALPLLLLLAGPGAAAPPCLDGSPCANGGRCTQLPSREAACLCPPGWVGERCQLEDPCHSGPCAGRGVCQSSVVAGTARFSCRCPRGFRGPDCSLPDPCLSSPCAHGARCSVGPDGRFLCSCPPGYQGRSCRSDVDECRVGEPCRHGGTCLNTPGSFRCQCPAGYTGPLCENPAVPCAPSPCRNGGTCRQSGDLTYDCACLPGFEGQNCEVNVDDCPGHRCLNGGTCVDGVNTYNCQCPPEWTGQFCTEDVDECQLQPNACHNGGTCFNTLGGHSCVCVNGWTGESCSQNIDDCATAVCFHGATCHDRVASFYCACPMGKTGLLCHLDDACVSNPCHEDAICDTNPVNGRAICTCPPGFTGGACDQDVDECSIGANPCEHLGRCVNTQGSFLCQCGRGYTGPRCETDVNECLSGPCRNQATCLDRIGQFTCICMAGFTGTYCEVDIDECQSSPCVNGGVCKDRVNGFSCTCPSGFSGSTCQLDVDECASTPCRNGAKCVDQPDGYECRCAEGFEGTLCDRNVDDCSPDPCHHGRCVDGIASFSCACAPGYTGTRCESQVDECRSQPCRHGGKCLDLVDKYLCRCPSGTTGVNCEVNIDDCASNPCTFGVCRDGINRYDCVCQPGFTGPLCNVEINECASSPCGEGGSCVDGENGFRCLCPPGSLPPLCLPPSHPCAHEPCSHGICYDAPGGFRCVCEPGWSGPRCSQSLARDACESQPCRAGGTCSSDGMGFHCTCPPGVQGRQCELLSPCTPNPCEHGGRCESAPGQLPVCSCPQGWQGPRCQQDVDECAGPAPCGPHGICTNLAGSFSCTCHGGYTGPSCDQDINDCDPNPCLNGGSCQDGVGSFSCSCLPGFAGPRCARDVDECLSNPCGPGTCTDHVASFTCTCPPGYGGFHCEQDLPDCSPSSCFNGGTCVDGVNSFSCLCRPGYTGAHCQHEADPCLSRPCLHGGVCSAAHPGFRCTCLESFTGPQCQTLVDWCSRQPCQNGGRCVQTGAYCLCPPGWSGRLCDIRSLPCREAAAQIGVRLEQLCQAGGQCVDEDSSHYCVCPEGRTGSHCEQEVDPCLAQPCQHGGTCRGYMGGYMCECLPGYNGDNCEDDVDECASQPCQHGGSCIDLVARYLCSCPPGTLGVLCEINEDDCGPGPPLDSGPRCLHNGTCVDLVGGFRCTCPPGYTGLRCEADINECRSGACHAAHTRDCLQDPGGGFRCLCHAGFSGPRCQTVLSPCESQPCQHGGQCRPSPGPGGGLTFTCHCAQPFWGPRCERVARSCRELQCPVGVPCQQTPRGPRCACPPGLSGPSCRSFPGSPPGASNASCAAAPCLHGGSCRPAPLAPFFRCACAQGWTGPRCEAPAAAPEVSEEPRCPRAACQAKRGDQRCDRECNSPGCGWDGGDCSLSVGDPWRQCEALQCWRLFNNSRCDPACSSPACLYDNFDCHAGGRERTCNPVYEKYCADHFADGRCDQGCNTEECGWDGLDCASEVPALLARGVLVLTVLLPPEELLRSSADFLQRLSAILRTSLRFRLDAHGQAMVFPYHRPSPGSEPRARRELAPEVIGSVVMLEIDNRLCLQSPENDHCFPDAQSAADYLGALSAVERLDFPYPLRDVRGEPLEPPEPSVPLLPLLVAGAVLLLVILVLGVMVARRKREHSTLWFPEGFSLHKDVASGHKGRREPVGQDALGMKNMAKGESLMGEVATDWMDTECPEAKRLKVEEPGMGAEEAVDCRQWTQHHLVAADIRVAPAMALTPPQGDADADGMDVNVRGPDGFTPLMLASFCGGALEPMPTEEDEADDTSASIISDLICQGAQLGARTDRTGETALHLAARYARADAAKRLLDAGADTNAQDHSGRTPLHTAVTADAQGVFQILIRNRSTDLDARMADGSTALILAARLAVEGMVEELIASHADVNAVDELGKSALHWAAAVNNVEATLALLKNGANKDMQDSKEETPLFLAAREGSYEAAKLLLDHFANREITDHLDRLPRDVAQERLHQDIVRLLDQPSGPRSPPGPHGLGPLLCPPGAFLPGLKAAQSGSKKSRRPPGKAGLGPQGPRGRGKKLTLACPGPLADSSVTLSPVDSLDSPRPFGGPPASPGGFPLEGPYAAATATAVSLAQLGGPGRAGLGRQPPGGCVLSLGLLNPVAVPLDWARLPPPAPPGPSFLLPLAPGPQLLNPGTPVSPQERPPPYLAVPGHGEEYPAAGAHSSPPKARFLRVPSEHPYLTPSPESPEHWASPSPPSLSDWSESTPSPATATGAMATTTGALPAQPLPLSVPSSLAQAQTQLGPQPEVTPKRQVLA
Assay [10] in a line: small-molecule microarray binders of probe aEGFR, primary screen, biochemical, biotinylated probe, 635/667 nm fluorescence (AID 1097).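 Also: probe is a biotinylated anti-EGFR antibody binding compounds printed on slides; score combines fluorescence near 667 nm and signal to noise of each spot.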 To be noted: higher = more signal.
Assay [11] has as its system Plasmodium falciparum Sir2 (PF13_0152, Sir2A). Put plainly: pfSir2 binders on small-molecule microarrays, primary screen, biochemical, small-molecule microarray, 635 nm fluorescence (AID 1098).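 Also: score merges spot fluorescence intensity with its signal-to-noise ratio.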 To be noted: small-molecule microarray binding, fluorescence 635 nm; higher = more signal.
Assay [12] in a line: small-molecule microarray binders of probe aDKK1, primary screen, biochemical, biotinylated probe, 635/667 nm fluorescence (AID 1099).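 Also: score merges 667nm spot fluorescence with signal to noise across triplicate slides; reference of the scale not given here.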 To be noted: higher = more signal.
Assay [13] is described as follows: small-molecule microarray binders of probe aCHRDL2, primary screen, biochemical, biotinylated probe, 635/667 nm fluorescence (AID 1100). To be noted: higher = more signal.
Assay [14] can be described thus: splicing luciferase reporter signal modulators, primary screen, spliceosome inhibition project, cell-based, HEK293, splice +/- reporter (AID 1101).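 Also: HEK293 cells carrying a splicing-competent luciferase reporter gene; test concentration not given here.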 To be noted: luminescence, 24 h, higher = more signal, called active from +8 up or from −8 down.
Assay [15] deals with Fibroblast growth factor 10 (Homo sapiens) (UniProt O15520). Put plainly: FGF10 binders on small-molecule microarrays, primary screen, biochemical, small-molecule microarray, 635 nm fluorescence (AID 1102). To be noted: FGF10 binding, fluorescence 635 nm, higher = more signal.
Chain of Fibroblast growth factor 10 (Homo sapiens) (O15520 whole entry, looked up): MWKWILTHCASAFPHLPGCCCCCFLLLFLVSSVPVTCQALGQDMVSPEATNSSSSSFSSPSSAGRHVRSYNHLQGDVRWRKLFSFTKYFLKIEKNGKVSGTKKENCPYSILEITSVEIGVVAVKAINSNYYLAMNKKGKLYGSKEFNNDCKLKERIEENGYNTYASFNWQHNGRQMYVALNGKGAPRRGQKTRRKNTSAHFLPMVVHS
The subject of assay [16] is glycogen synthase kinase-3 (GSK3A per assay name; protocol says GSK3B). Put plainly: GSK3 binders on small-molecule microarrays, primary screen, biochemical, small-molecule microarray, 635 nm fluorescence, GSK3A (AID 1103). Also: the record names both GSK3A and GSK3B. To be noted: small-molecule microarray binding, fluorescence 635 nm; higher = more signal.
Assay [17] addresses Epidermal growth factor receptor (Homo sapiens) (UniProt P00533). Description: EGFR binders on small-molecule microarrays, primary screen, biochemical, small-molecule microarray, 635 nm fluorescence (AID 1104).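 Also: score merges 667 nm emission intensity with spot signal to noise over triplicate slides.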 To be noted: EGFR binding, higher = more signal.
Assay [18] deals with Follistatin-related protein 3 (Homo sapiens) (UniProt O95633). Description: FSTL3 binders on small-molecule microarrays, primary screen, biochemical, small-molecule microarray, 635 nm fluorescence (AID 1105).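 Also: score merges emission near 667 nm and signal to noise per printed spot across three slides.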 To be noted: FSTL3 binding, higher = more signal.
Chain of Follistatin-related protein 3 (Homo sapiens) (O95633 whole entry, looked up): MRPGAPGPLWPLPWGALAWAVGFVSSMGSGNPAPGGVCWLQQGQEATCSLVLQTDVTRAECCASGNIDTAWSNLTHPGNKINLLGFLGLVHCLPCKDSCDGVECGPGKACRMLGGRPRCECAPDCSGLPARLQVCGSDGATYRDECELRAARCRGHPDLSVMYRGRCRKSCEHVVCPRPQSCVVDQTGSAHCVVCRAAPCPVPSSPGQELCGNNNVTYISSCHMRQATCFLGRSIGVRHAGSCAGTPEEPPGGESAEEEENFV
Assay [19] addresses Dickkopf-related protein 1 (Homo sapiens) (UniProt O94907). Description: DKK1 binders on small-molecule microarrays, primary screen, biochemical, small-molecule microarray, 635 nm fluorescence scan (AID 1106).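 Also: score merges emission near 667 nm with signal to noise over three replicate slides.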 To be noted: DKK1 binding, higher = more signal.
Assay [20] has as its system Inhibin beta A chain (activin A). Put plainly: INHBA (activin A) binders on microarrays, primary screen, biochemical, small-molecule microarray, 635 nm fluorescence scan (AID 1107).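 Also: mouse activin A protein probed at 4.33 µg/mL on printed slides; score merges bound-protein fluorescence near 667 nm with spot signal-to-noise.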 To be noted: small-molecule microarray binding, higher = more signal.

Chain of Torsin-1A-interacting protein 2 (Homo sapiens) (Q8NFQ8 whole entry, looked up): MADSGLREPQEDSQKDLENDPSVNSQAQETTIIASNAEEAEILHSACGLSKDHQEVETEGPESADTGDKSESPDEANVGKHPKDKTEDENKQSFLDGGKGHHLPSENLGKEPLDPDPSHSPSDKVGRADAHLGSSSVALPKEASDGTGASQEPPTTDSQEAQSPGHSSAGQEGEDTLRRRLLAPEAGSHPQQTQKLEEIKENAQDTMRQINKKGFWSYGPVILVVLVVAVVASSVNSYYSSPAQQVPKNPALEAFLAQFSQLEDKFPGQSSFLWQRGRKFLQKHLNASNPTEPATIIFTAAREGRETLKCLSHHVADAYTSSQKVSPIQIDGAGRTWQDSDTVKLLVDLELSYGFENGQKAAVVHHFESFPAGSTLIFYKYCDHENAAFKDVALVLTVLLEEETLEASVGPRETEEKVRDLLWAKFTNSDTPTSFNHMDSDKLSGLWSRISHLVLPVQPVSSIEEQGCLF
Chain of Epidermal growth factor receptor (Homo sapiens) (P00533 whole entry, looked up): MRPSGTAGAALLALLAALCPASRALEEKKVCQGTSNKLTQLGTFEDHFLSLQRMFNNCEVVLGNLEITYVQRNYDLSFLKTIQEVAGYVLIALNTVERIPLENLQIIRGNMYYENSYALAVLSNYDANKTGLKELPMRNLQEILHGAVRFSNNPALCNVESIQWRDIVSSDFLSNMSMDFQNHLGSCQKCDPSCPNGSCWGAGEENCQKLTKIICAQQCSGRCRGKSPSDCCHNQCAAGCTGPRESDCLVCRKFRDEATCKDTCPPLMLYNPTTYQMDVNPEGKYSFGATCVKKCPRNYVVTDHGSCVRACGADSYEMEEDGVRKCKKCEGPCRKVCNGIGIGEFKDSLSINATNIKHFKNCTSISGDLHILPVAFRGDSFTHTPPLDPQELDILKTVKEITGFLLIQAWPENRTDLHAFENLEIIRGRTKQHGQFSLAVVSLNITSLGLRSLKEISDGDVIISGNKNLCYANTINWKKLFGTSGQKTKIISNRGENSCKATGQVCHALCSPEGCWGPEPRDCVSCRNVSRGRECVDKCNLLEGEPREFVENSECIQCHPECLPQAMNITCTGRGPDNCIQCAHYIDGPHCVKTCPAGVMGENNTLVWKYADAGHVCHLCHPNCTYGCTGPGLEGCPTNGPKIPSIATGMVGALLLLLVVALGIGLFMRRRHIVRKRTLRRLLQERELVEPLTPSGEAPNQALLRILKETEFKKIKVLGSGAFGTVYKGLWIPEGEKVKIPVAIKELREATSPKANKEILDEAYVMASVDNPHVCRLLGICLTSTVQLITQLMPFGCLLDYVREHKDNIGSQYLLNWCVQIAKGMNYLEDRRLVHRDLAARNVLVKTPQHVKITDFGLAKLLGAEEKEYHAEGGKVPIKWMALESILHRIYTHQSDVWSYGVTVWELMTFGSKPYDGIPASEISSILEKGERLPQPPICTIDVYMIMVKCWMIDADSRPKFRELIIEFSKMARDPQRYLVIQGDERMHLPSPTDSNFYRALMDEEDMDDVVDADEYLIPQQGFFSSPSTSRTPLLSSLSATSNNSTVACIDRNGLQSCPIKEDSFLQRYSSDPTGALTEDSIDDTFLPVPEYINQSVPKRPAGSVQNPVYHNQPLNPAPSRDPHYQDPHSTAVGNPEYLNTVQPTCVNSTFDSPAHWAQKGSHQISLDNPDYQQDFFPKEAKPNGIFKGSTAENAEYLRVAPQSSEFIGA
Chain of Dickkopf-related protein 1 (Homo sapiens) (O94907 whole entry, looked up): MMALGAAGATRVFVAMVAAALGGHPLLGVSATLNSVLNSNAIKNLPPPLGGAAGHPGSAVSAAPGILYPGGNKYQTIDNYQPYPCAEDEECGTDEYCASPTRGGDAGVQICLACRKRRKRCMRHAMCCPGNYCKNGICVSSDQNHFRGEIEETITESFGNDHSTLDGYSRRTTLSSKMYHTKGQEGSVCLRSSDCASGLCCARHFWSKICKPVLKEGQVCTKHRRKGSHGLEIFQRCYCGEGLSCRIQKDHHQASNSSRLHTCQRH

Take `CCOC(=O)[C@H](CC(C)C)NC(=O)CCC1CC(OC(=O)NCc2ccc3c(c2)OCO3)CC2(CCCC(COC(=O)NCCCN3CCCC3=O)O2)O1` (stereo not given in full): the composite z-score in assay [1] is 1.49; in assay [5] it was 1.94; in [7] it was -0.166; in assay [8], 1.36; in assay [9], 1.04; in [10], -0.0271. Also, the composite z-score was 0.929 in assay [11]; -0.0602 in assay [12]; -0.568 in assay [13]; 0.783 in [15]; 0.805 in assay [16]; 0.414 in assay [17]. The composite z-score in assay [18] is 0.734; in assay [19], 0.509; in assay [20], -0.0813. Further, the z-score was -0.0618 (inactive) in assay [2]; 0.162 (inactive) in assay [3]; -0.474 (inactive) in [4]; 0.485 (inactive) in assay [6]; -0.719 (inactive) in assay [14].

As to `COC(=O)CC=C[C@@H](C)[C@@H](C=NOCC[C@@H]1C=C[C@H](OC(C)=O)[C@@H](COC(C)=O)O1)OC`, the composite z-score in assay [1] was 1.08; in assay [5], 0.431; in assay [7], -0.0321; in assay [8], 0.405; in assay [9], 0.308; in assay [10] it was 0.0754. In addition, the composite z-score in [11] is 0.381; in assay [12] it was -0.0928; in assay [13] it was -0.546; in assay [15], 0.933; in [16], 0.328; in [17], 0.498. The results for the composite z-score in assay [18], in [19] and in [20] were 0.651, 0.556 and -0.3, respectively. For the same compound, the z-score in [2] was 0.355 (inactive); in assay [3], -0.295 (inactive); in assay [4], 0.474 (inactive); in [6], -0.152 (inactive); in [14] it was 1.21 (inactive).

On to `CCC(=O)[C@@]1(O)C(=O)N2C(=C3C(=O)OCC[C@@H]31)N(Cc1ccccc1)C(C)=C(C(=O)OC)[C@H]2c1ccccc1`, for which the composite z-score in assay [1] is 0.374; in [5] it was 0.399; in assay [7], -0.232; in [8] it was 0.644; in [9], 0.367; in assay [10] it was -0.0059. Moreover, the composite z-score in assay [11] was 0.413; in assay [12] it was -0.302; in assay [13] it was -0.624; in [15], 0.241; in assay [16], 0.554; in [17], 0.43. The composite z-score was 0.429 in assay [18], 0.873 in assay [19] and -0.0748 in assay [20]. Further, the z-score in assay [2] was 0.725 (inactive); in [3], -0.612 (inactive); in [4], 0.0739 (inactive); in assay [6] it was 0.568 (inactive); in assay [14], 0.501 (inactive).

On to `CC(C)CCN1CCc2nc(COc3ccccc3)c3c(c2C1)CO[C@@H](C)C3`, for which the composite z-score in assay [1] is 0.0135; in assay [5] it was 1.25; in assay [7], 0.111; in assay [8], -0.0126; in [9] it was -0.149; in [10] it was -0.123. Moreover, the composite z-score is 0.605 in [11]; 0.179 in [12]; 0.844 in assay [13]; -0.185 in assay [15]; -0.113 in assay [16]; -0.0715 in assay [17]. Moreover, the composite z-score in assay [18] was -0.204; in assay [19], -0.471; in assay [20], 0.71. The z-score is 0.377 (inactive) in assay [2]; -0.438 (inactive) in assay [3]; -0.531 (inactive) in assay [4]; 1.17 (inactive) in assay [6]; 0.893 (inactive) in assay [14].

As for `C[C@H]1Cc2c(COc3ccccc3)nc3c(c2CO1)CN(CCOc1ccccc1)CC3`, the composite z-score in [1] was 1.56; in assay [5], 1.76; in assay [7], -0.0998; in assay [8], 0.216; in [9] it was 1.16; in assay [10], -0.0283. Besides, the composite z-score in [11] was 0.654; in assay [12] it was -0.133; in assay [13], -0.496; in assay [15], 1.03; in [16], 1.15; in assay [17] it was 0.5. In addition, the composite z-score in [18] worked out at 1.29; in assay [19] it was 0.538; in assay [20], 0.298. Further, the z-score in assay [2] was -0.381 (inactive); in assay [3], -2.38 (inactive); in assay [4], -1.15 (inactive); in assay [6], 1.11 (inactive); in assay [14], -0.34 (inactive).
